RecA intein inh – Mtb RecA intein splicing inhibitors, primary screen, biochemical, fluorescence, HTS; cell-free RecA intein splicing; inhibition, % (no concentration beside the values); Protein RecA (Mycobacterium tuberculosis (strain ATCC 25618 / H37Rv)), P9WHJ3; AID 2221, 2009; actives 0.75% (n = 290,000); in the data active = inhibition above about 30%
Target sequence (P9WHJ3 whole entry, looked up): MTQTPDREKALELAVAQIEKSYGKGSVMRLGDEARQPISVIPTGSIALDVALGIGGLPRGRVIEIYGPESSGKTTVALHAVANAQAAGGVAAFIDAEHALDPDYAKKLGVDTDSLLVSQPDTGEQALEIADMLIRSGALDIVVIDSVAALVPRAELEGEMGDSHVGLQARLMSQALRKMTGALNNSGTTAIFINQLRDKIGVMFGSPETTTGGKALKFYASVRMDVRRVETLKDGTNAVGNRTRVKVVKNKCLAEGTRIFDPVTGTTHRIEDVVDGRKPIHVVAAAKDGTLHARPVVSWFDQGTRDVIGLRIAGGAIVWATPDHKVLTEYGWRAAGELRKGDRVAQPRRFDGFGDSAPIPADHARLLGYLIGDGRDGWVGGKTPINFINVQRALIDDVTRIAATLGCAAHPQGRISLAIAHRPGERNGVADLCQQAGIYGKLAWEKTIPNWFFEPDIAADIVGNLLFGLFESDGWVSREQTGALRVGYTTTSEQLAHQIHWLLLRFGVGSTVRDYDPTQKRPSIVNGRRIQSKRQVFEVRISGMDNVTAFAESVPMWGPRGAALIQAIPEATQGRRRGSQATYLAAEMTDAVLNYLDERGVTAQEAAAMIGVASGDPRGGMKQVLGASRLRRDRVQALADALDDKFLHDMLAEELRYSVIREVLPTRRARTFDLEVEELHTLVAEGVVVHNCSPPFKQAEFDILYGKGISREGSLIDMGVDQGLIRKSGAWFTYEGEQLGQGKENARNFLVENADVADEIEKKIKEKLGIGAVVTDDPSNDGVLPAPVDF
VHR inh abs – VHR1 phosphatase inhibitors, primary screen, biochemical, absorbance, uHTS; Dual specificity protein phosphatase 3 (Homo sapiens), P51452; recombinant VHR phosphatase, pNPP absorbance; inhibition, % at 13.3 µM; actives 0.52% (n = 290,000); in the data active = inhibition above about 50%
FBA Mtb inh – Mtb FBA enzyme inhibitors, primary screen, biochemical, fluorescence, strain H37Rv; AID 588726, 2011; Fructose-bisphosphate aldolase (Mycobacterium tuberculosis (strain ATCC 25618 / H37Rv)), …; actives 2.3% (n = 360,000); inhibition, % at 1 µM; purified M. tuberculosis FBA, fluorescence read-out; in the data active = inhibition above about 27%
SARS 3CLpro inh – SARS-CoV 3CLpro protease inhibitors, primary screen, biochemical, quenched FRET; actives 0.14% (n = 290,000); Replicase polyprotein 1ab (Severe acute respiratory syndrome coronavirus), P0C6X7; inhibition, % at 6 µM; AID 1706, 2009; recombinant SARS-CoV 3CLpro, quenched FRET peptide cleavage; in the data active = inhibition above about 12%
CCHF vOTU inh – CCHFV vOTU protease inhibitors, primary screen, biochemical, Pep-AMC substrate, fluorescence. actives 0.55% (n = 370,000). inhibition, % at 11.5 µM
GDH-TPI inh – GDH-TPI coupling enzyme inhibitors, primary screen, artefact control for M. tuberculosis FBA inhibitor project, biochemical, absorbance, full deck; AID 588335, 2011; actives 1.2% (n = 360,000); GDH-TPI coupled enzyme counterscreen, NADH absorbance; inhibition, % at 4.8 µM
Of the large screens only hits and unclear results are named; the others gave an inactive call. An excerpt weighted towards active compounds, which were near 4.7% of everything screened. Rule as the data show it, unless noted: active = inhibition above about 30%; inactive = the rest.

N#CC1=C(N)Oc2n[nH]c(-c3cccs3)c2C1C1CCCCC1 (stereo unspecified)	none
CC(C)Cn1c(N)c(C(=O)COC(=O)c2nccnc2N)c(=O)n(C)c1=O	FBA Mtb inh active (no result: RecA intein inh, VHR inh abs, SARS 3CLpro inh)
Cn1c(=O)n(C)c2cc(/C=N/NC(=S)NCc3ccccc3)ccc21	GDH-TPI inh 34
Cc1[nH]c2ccccc2c1CC(=O)Nc1ccc(Nc2cccnc2)c(-c2ccc(C(C)(C)C)cc2)c1	none (no result: RecA intein inh, VHR inh abs, FBA Mtb inh, SARS 3CLpro inh, GDH-TPI inh)
O=C(N1CCOCC1)N1CC[C@H]2[C@H](CCCN2Cc2ccccc2)C1	none (no result: RecA intein inh, VHR inh abs, FBA Mtb inh, SARS 3CLpro inh, GDH-TPI inh)
COc1ccc(Nc2nc3ccccc3n2C)cc1	none
COc1ccc(C2c3c(ncn(CCN4CCOCC4)c3=N)Oc3ccc4ccccc4c32)cc1 (stereo unspecified)	none
Cc1cccn2c(=O)c3cc(C(=O)NCc4ccco4)c(=N)n(CCOCCO)c3nc12	FBA Mtb inh active (no result: VHR inh abs, CCHF vOTU inh)
O=c1nc(N/N=C/C=C/c2ccccc2)cn[nH]1	GDH-TPI inh 78 (no result: RecA intein inh)
O=C(CSc1nnc(COc2ccccc2)n1-c1ccc(Cl)cc1)Nc1ccc2c(c1)OCCO2	none (no result: RecA intein inh, VHR inh abs, FBA Mtb inh, SARS 3CLpro inh, GDH-TPI inh)
COC(=O)[C@]12C[C@H](CC(=O)NCc3cccs3)C(=O)N(Cc3cccc4ccccc34)C1=C[C@H](C(C)C)O[C@@H]2C1CC1	none (no result: RecA intein inh, VHR inh abs, FBA Mtb inh, SARS 3CLpro inh, GDH-TPI inh)
CC(=O)c1ccc(Nc2nc(CN)cs2)cc1	none (no result: RecA intein inh, VHR inh abs, SARS 3CLpro inh)
CC(CC(=O)c1ccccc1)=NCC(O)CN=C(C)CC(=O)c1ccccc1 (stereo unspecified)	GDH-TPI inh 54.9 (no result: RecA intein inh, VHR inh abs, SARS 3CLpro inh)
CCCCCNC(=O)C1C(=O)Nc2ccccc2C(=O)N1c1ccc(OC)cc1 (stereo unspecified)	none (no result: RecA intein inh, VHR inh abs, FBA Mtb inh, SARS 3CLpro inh, GDH-TPI inh)
CN(C)S(=O)(=O)c1ccc(N2CCCC2)c(C(=O)NCC2COc3ccccc3O2)c1 (stereo unspecified)	none (no result: VHR inh abs, SARS 3CLpro inh)
O=C(Nc1nc(-c2ccccn2)cs1)c1ccc(Cl)s1	GDH-TPI inh 36
COc1ccc(C2Nc3ccccc3C(=O)N2Cc2ccccc2)cc1OC (stereo unspecified)	FBA Mtb inh 74 (no result: VHR inh abs, SARS 3CLpro inh)
COc1ccc(OCCn2c(C)c(/C=N/n3cnnc3)c3ccccc32)cc1	none (no result: CCHF vOTU inh)
c1cncc(-c2nc3ccccc3[nH]2)c1	none (no result: RecA intein inh)
COC(=O)C(C)Oc1ccc2cc(-c3ccccc3)c(=O)oc2c1 (stereo unspecified)	FBA Mtb inh active
CN(C)CCCNc1nc(N)c([N+](=O)[O-])c(NCc2ccccc2)n1	GDH-TPI inh 41
O=C(/C=C(\Nc1cc(Cl)c(F)c(Cl)c1)c1ccccc1)c1ccccc1	none (no result: RecA intein inh, VHR inh abs, FBA Mtb inh, SARS 3CLpro inh, GDH-TPI inh)
CC(NCCS(=O)(=O)c1ccc(Cl)cc1)c1cccc(Cl)c1 (stereo unspecified)	none
CC(C)(C)C(=O)Nc1cccc(-c2nc3ccccc3[nH]2)c1	none
COc1ccc(/C=C/C(=O)Nc2c(C(=O)O)[nH]c3ccccc23)cc1OC	GDH-TPI inh 31
CN(/N=C/c1cc(Cl)cc(Cl)c1O)c1c(Cl)cccc1[N+](=O)[O-]	GDH-TPI inh 37
NC(=O)/C(N=Nc1ccccc1)=N/Nc1ccccc1	none (no result: VHR inh abs, SARS 3CLpro inh)
C(=N\N1CCOCC1)/c1nc(-c2ccccc2)n2ccccc12	GDH-TPI inh 34
Cc1ccc(OCC(O)CNC2CCCC2)cc1C (stereo unspecified)	none
COc1ccc(-c2nc(-c3cccs3)c(-c3cccs3)[nH]2)cc1OC	none
CCCCN(CC)CCCNC(=O)c1cc2cc3ccc(OC)cc3nc2o1	FBA Mtb inh active, GDH-TPI inh 36.5
O=C(N/N=C/c1ccc([N+](=O)[O-])cc1)c1cc(C2CC2)[nH]n1	GDH-TPI inh 35
Cc1ccc(-c2cc(-c3ccc(F)cc3)nc(N)c2C#N)o1	FBA Mtb inh 155

Screens: PubChem BioAssay, several laboratories
